Molecules are shown by their SMILES. Compounds without any hit were thinned out: in the full panel of roughly 83,000, 20% have a hit.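 Cell lines were cultured in 96-well plates, exposed to a single compound concentration, and assessed for percent growth 48 hours later.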 A number with no mark means an inactive call. Active and inactive are the calls of the source. The calls were made as follows: active = growth percent below 10; inactive = the rest.

Among the test systems are SK-MEL-2 melanoma; EKVX NSCLC; SN12C renal; UO-31 renal; TK-10 renal; ACHN renal; CAKI-1 renal; MOLT-4 leukemia; A498 renal; CCRF-CEM leukemia.
Test in all cases: NCI-60 one-dose screen, 48 h (100 = growth as untreated, 0 = no growth, -100 = all killed)
Holding throughout (conditions): 10 µM

Turning to `CN1CCc2c(sc3nc4n(-c5ccc(Cl)cc5)c(=O)[nH]n4c(=O)c23)C1`, the growth in the assay with SK-MEL-2 melanoma is 96.5%; with EKVX NSCLC, 101%; with SN12C renal it was 107%; in the assay with UO-31 renal it was 89.7%; with TK-10 renal, 88.3%; in the assay with ACHN renal, 106%. Moreover, the growth is 93.1% in the assay with CAKI-1 renal and 99.1% in the assay with MOLT-4 leukemia.
For `CCn1cc(CNc2ccc(C(=O)Nc3ccc4ccccc4c3)cc2)c(C)n1`, the growth in the assay on SK-MEL-2 melanoma is 61%; with EKVX NSCLC it was 36.5%; in the assay on SN12C renal, 85.7%; in the assay on UO-31 renal, 47.1%; in the assay on TK-10 renal, 1.78% (active); in the assay on ACHN renal it was 69.5%. The growth in the assay on CAKI-1 renal was 53.6%; in the assay on MOLT-4 leukemia it was 15.5%.
Take `Nc1cc(Br)c(-c2nn3c(CCC(=O)c4nc5ccccc5[nH]4)nnc3s2)c(Br)c1`: the growth was 100% in the assay on SK-MEL-2 melanoma; 95.5% in the assay on EKVX NSCLC; 97.7% in the assay on SN12C renal; 71.1% with UO-31 renal; 117% with TK-10 renal; 99.8% in the assay on ACHN renal. The growth in the assay with CAKI-1 renal is 95.4%; in the assay on MOLT-4 leukemia, 84.9%.
Take `O=C(O)c1cn(C2CC2)c2cc(N3CCN(C(=O)c4cc(-c5ccc(Cl)cc5)nc5ccccc45)CC3)c(F)cc2c1=O`: the growth in the assay on SK-MEL-2 melanoma is 101%; in the assay with EKVX NSCLC, 85.5%; with SN12C renal, 90.9%; with UO-31 renal, 35.8%; in the assay with TK-10 renal, 113%; with ACHN renal, 87.3%. The values for the growth with CAKI-1 renal and in the assay with MOLT-4 leukemia were 60.2% and 82.1%, respectively.
`CCOC(=O)c1cc(C(=O)c2cc(OC)c(OC)c(OC)c2)n2ncc3ccccc3c12`: the growth in the assay with SK-MEL-2 melanoma is 78.5%; in the assay on EKVX NSCLC, 94.5%; in the assay on SN12C renal, 101%; in the assay with UO-31 renal, 75.6%; in the assay with TK-10 renal, 97.3%; with ACHN renal, 78.7%. The growth in the assay on A498 renal was 73.6%; with CCRF-CEM leukemia, 70.1%; in the assay with MOLT-4 leukemia, 62%.
For `O=C1OC(C(Cl)(Cl)Cl)OC1C(Cl)(Cl)Cl` (stereo not drawn), the growth with SK-MEL-2 melanoma is 102%; with EKVX NSCLC, 106%; in the assay on SN12C renal, 97.1%; in the assay on UO-31 renal, 89.4%; in the assay on TK-10 renal, 110%; with ACHN renal, 113%. Moreover, the growth was 109% in the assay with A498 renal, 104% with CCRF-CEM leukemia and -10.8% (active) with MOLT-4 leukemia.
Take `Nc1nccc(OCCO)n1`: the growth in the assay on SK-MEL-2 melanoma is 99.5%; in the assay with EKVX NSCLC it was 97.8%; in the assay on SN12C renal, 107%; in the assay with UO-31 renal, 91%; with TK-10 renal it was 90%; with ACHN renal it was 108%. The results for the growth with A498 renal, in the assay on CCRF-CEM leukemia and in the assay with MOLT-4 leukemia were 114%, 113% and 99.9%, respectively.
With `COc1ccc(-c2cc(-c3cc(OC)ccc3OC)nc(N)c2C#N)cc1`, the growth with SK-MEL-2 melanoma was 77.1%; in the assay with EKVX NSCLC it was 70.5%; in the assay with SN12C renal, 59%; with UO-31 renal, 69.4%; in the assay on TK-10 renal, 103%; in the assay with ACHN renal, 66.1%. For the same molecule, the values for the growth with CAKI-1 renal and in the assay on MOLT-4 leukemia were 90.3% and 85%, respectively.
Take `CCn1c2ccc(O)cc2c2c(C)c3c[n+](C)ccc3c(C)c21`: the growth was 40.9% in the assay on SK-MEL-2 melanoma; 73.7% in the assay with EKVX NSCLC; -32.6% (active) with SN12C renal; 64.2% with UO-31 renal; 45.6% in the assay on TK-10 renal; 60.6% in the assay on ACHN renal. In addition, the figures for the growth with CAKI-1 renal and in the assay with MOLT-4 leukemia were 85.2% and 17.8%, respectively.
Regarding `CN1CCc2c(sc3nc4n(-c5ccc(Cl)cc5)cnn4c(=O)c23)C1`, the growth was 118% in the assay on SK-MEL-2 melanoma; 87.2% with EKVX NSCLC; 98.9% in the assay with SN12C renal; 84.1% in the assay with UO-31 renal; 116% with TK-10 renal; 109% with ACHN renal. The results for the growth in the assay with CAKI-1 renal and in the assay with MOLT-4 leukemia were 97.4% and 104%, respectively.
On to `O=S(=O)(O)c1cccc(Nc2ccc3ccccc3c2)c1`, for which the growth with SK-MEL-2 melanoma was 93.7%; in the assay on EKVX NSCLC, 105%; with SN12C renal, 92.5%; in the assay on UO-31 renal, 68.9%; in the assay with TK-10 renal, 115%; with ACHN renal, 98%. For the same molecule, the growth was 96.7% in the assay on A498 renal, 95.6% in the assay with CCRF-CEM leukemia and 95.3% in the assay with MOLT-4 leukemia.
As for `S=C(NCc1ccccc1)NCc1ccccc1`, the growth with SK-MEL-2 melanoma was 97.9%; with EKVX NSCLC it was 102%; in the assay on SN12C renal, 96.3%; in the assay on UO-31 renal it was 87.1%; in the assay on TK-10 renal, 83.2%; in the assay on ACHN renal it was 105%. Moreover, the growth is 80% in the assay with A498 renal, 95.9% in the assay on CCRF-CEM leukemia and 94.9% with MOLT-4 leukemia.
On to `Nc1ccc(/C=N/Nc2ccnc3c(O)cccc23)c2cccnc12`, for which the growth is 74.1% with SK-MEL-2 melanoma; 61.8% in the assay with EKVX NSCLC; 76.9% with SN12C renal; 55.8% in the assay on UO-31 renal; 97.7% with TK-10 renal; 52.9% in the assay with ACHN renal. For the same molecule, the results for the growth in the assay on A498 renal, in the assay on CCRF-CEM leukemia and in the assay with MOLT-4 leukemia were 118%, 14.4% and 14.5%, respectively.
Regarding `COc1cc2c(cc1NC(=O)C(F)(F)F)-c1ccc(NC(=O)C(F)(F)F)cc1C2`, the growth is 105% in the assay on SK-MEL-2 melanoma; 104% with EKVX NSCLC; 86.8% in the assay on SN12C renal; 102% in the assay with UO-31 renal; 94.8% in the assay with TK-10 renal; 62.9% in the assay with ACHN renal. For the same molecule, the growth with A498 renal was 97.7%; in the assay with CCRF-CEM leukemia it was 97.6%; in the assay with MOLT-4 leukemia, 105%.
`O=S(=O)(O)c1ccc(Cl)cc1`: the growth with SK-MEL-2 melanoma was 95.9%; in the assay with EKVX NSCLC, 105%; in the assay with SN12C renal, 100%; in the assay on UO-31 renal, 88.7%; in the assay on TK-10 renal, 88.2%; with ACHN renal, 104%. For the same molecule, the results for the growth with A498 renal, in the assay with CCRF-CEM leukemia and with MOLT-4 leukemia were 110%, 106% and 98.7%, respectively.
